High-throughput results as filed in PubChem.
RORgamma inh = ROR gamma (mouse) transcription inhibition; Drosophila S2 Gal4-RORgamma UAS-luciferase reporter, 20 h; Potency, µM (series often up to 53.6 µM), inactives show at the highest dose activity change, negative = inhibition, actives largely listed as inhibitors; hit rate 5.4% among 310,000; AID 2551; further: potency means the concentration at half of the fitted maximal effect; on the % scale 0 is the no-effect control and ±100 the full control effect; nearly all actives have a fitted effect of over 60% in size
Target sequence (P51450 whole entry, looked up, the tested form may be a part): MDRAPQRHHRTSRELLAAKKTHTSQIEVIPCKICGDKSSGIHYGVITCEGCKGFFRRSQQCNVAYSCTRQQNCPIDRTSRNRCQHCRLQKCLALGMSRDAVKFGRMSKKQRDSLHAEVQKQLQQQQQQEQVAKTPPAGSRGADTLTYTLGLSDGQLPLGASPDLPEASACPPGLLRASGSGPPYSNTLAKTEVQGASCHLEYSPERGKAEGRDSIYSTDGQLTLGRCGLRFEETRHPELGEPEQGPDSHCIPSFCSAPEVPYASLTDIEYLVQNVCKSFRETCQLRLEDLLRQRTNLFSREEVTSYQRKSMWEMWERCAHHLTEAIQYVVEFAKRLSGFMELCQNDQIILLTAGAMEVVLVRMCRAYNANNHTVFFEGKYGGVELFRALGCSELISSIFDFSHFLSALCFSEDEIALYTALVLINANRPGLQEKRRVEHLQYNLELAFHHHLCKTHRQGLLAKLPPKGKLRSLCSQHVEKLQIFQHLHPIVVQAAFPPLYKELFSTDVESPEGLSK
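Stably transfected Drosophila Schneider cells are the test system, with ROR gamma fused to Gal4 and luciferase under UAS control; luminescence is read after 20 hr of 700 uM copper sulfate induction at ambient temperature.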
p53 reactivator = restores transcriptional activity of mutant p53; H1299 p53-A138V BP100-luciferase reporter, luminescence, 24 h; Potency, µM (titrated, usually from 92.2 µM), inactives show at the top dose activity change, positive = activation, hits mostly activators; hit rate 0.063% among 320,000; further: potency means the concentration at half of the fitted maximal effect; % of control where 0% means no effect; nearly all actives have a fitted effect of over 45% in size
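H1299 (p53-null), stable ts p53-A138V + BP100-Luc; 1000 cells/well, Opti-MEM/10% FBS; cpd 4 pt, 1:5; 24 h, 37 deg C, 5% CO2; detection reagent 10 min RT; luminescence.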
Six1-Eya2 blk = blocks human Six1 binding to Eya2; Q15475+O00167; hit rate 0.56% among 360,000; activity change, % (test concentration not listed); AlphaScreen GST-Six1/His-Eya2 binding, biochemical; active compounds read low; in the data active means activity change below about -65%; inconclusive means mostly about -30% to -63%; further: on the % scale 0 is the no-effect control and ±100 the full control effect
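Compounds are tested against tagged Six1 and Eya2 proteins bridged by glutathione donor and nickel acceptor beads; after a one-hour incubation at 37 °C without light, AlphaScreen emission is recorded.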
Gal4-VP16 FLuc = inhibits Gal4-VP16 luciferase reporter, ROR gamma counter-screen | Drosophila S2 Gal4-VP16 UAS-luciferase, luminescence, 20 h | AID 2546 | hit rate 3.5% among 310,000 | Potency, µM (series often up to 53.6 µM), for inactives: top-dose activity, negative = inhibition, most hits filed as inhibitors;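 further: Gal4-VP16 expression switched on by copper sulfate through the metallothionein promoter; potency means the concentration at half of the fitted maximal effect; on the % scale 0 is the no-effect control and ±100 the full control effect; nearly all actives have a fitted effect of over 50% in size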
CtBP-E1A inh = inhibitors of CtBP/E1A interaction. activity change, % (test concentration not listed). AID 651724. AlphaScreen GST-E1A/His-CtBP binding, 1536-well; active compounds read low. hit rate 0.49% among 340,000; in the data active means activity change below about -65%; inconclusive means mostly about -30% to -63%; further: on the % scale 0 is the no-effect control and ±100 the full control effect
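Steps: dispense buffer (Tris pH 8.0, NaCl 300 mM, TCEP 1 mM, BSA, Tween 20); add 5X protein mix (GST-E1A, His-CtBP, 125 nM each); pin 23 nL compound; 2 h at 37 °C, dark; add 5X beads (50 ug/mL); 1 h; read.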
Active calls of the source: *; ? = inconclusive; · = no result given; [ ] = another dose, or the depositor's remark. An excerpt weighted towards active compounds, which were near 5.4% of everything screened. Unless noted, the call rests on the fitted dose curve; in most records, active means well fitted curve in the direction sought with a large enough effect; inconclusive means small, poorly fitted or top-dose-only effect, or another doubt; inactive means no such curve, though single readings can be large; an effect the other way counts as inactive or inconclusive.

SMILES	RORgamma inh	p53 reactivator	Six1-Eya2 blk	Gal4-VP16 FLuc	CtBP-E1A inh
CC(/C=C/c1ccc2c(c1)OCO2)=N\NC(=O)c1ccccc1	5.6µM*	16%	-2	16µM*	9
CCC(CC)NC(=O)c1cc2c(C)nn(Cc3ccccc3Cl)c2s1	11%	-5%	-2	4%	-2
O=[N+]([O-])c1ccc(N2CCN(C(=S)Nc3ccccc3)CC2)cc1	-4%	-4%	2	-3%	-1
COc1cc(/C=C/c2ccc3cccc(O)c3n2)c(Br)cc1O	2.8µM*	?	·	?	·
CN(C)c1ncc2ncc(=O)n(C3CC3)c2n1	5%	·	·	-4%	·
O=C(Cc1c[nH]c2ccccc12)Nc1nc2ccccc2[nH]1	?	13%	-2	?	2
Cn1cccc1CC(=O)NNC(=S)Nc1ccccc1Cl	-26%	-2%	-2	-10%	0
O=C(Nc1ccc2oc(=O)ccc2c1)c1cccnc1Cl	-12%	-2%	3	-3%	-3
O=[N+]([O-])c1ccc(/C=N/Nc2nc(N3CCCCCC3)nc(N3CCCCCC3)n2)o1	11µM*	-6%	-23	?	-5
Cc1ccc(C2C(C#N)=C(N)Oc3n[nH]c(-c4cccs4)c32)s1 (configuration not stated)	10µM*	8%	-7	-22%	0
CCOP(=O)(OCC)C(C#N)=C1SCN(c2ccc(Cl)cc2)CS1	14µM*	3%	?	?	?
COc1ccc(C(=O)/C=C/c2ccc(O)cc2)cc1	0.32µM*	24%	4	2µM*	4
COCCCNC(=S)N(Cc1ccccc1)Cc1nc2ccccc2c(=O)[nH]1	16µM*	-3%	2	?	8
Cc1c(Cl)cccc1NC(=S)N1CCCCCC1	14µM*	-7%	-13	?	-24
CSc1ccc(/C=N/NC(=O)c2ccc(C)c(C)c2)cc1	?	?	-2	?	-4
Cc1cc(Cl)ccc1OCc1nc(-c2ccc(O)cc2)n[nH]1	?	-5%	0	4.5µM*	-12
CC1(C)Cc2c(sc3c2c(N)nc(=S)n3Cc2ccccc2)CO1	-2%	-1%	·	0%	·
COc1cc(C(=O)NC(=S)N2CCCCCC2)cc(OC)c1OC	0.89µM*	9%	-1	2.8µM*	6
Cc1cc(C)c(S(C)(=O)=O)c(NN)n1	2µM*	1%	4	-22%	1
CCCCNC(=S)Nc1ccc(Oc2ccccc2)cc1	1.4µM*	17%	-10	5.6µM*	2
COC(C[C@@H]1O[C@H]1[C@@H](O)COCc1ccccc1)OC	15%	0%	11	7%	7
C/C(CC(=O)Nc1cccc(Br)c1)=N\NC(=O)c1ccc(O)cc1O	0.89µM*	5%	-1	?	-2
S=C(Nc1cccc(Cl)c1)N(CCCN1CCCC1)Cc1cccn1Cc1ccc(Cl)cc1	18µM*	13%	-12	?	-7
O=C(NN=C1c2ccccc2-c2ccccc21)c1ccccc1	-8%	7%	-9	0%	?
c1ccc(-c2nnsc2-c2ccccc2)cc1	6%	1%	22	16%	9
SMILES	RORgamma inh	p53 reactivator	Six1-Eya2 blk	Gal4-VP16 FLuc	CtBP-E1A inh
CC(=O)CSc1ncnc2sc3c(c12)CCC(C)C3 (configuration not stated)	3.2µM*	6%	24	?	26
Oc1ccc2ccccc2c1N=Nc1ccc(F)cc1	-18%	5%	?	1%	-24
CC(C)Cc1nnc(NC(=O)CCS(=O)(=O)c2ccc(Cl)cc2)s1	-27%	-12%	3	-8%	-3
CCc1nc2ccc(C(=O)NCc3ccccc3OC)cn2c1N(CC)CCN(C)C	·	·	1	·	3
CCOc1ccc(OCCn2c(=S)[nH]c3ccccc32)cc1	5µM*	·	7	5µM*	·
C/C(=N\NC(=S)Nc1ccc(F)cc1)c1ccc2c(c1)OCCO2	1.3µM*	?	?	4µM*	23
CC(=O)C1=C(C)NC(SCC(=O)c2ccc(Cl)cc2Cl)=C(C#N)C1c1ccco1 (configuration not stated)	?	0%	-4	4.5µM*	-4
CS(=O)(=O)N1CCC(c2noc(-c3ccc(C(F)(F)F)cc3)n2)CC1	?	-3%	0	10µM*	10
CC(=O)/C=C1/C(=O)Nc2ccccc21	3.5µM*	-11%	-4	7.1µM*	7
COCC(=O)N/N=C\c1ccc(OC/C=C/c2ccccc2)c(OC)c1	13µM*	-7%	6	?	-3
COc1cc(/C=C/C(=O)c2ccccc2O)cc(OC)c1OC	2µM*	-11%	1	?	-23
CCOc1ccc(-c2cn(-c3ccccc3OC)c(=S)[nH]2)cc1	3.5µM*	4%	-6	8.9µM*	-2
Cc1ccc(C(C)NC(=O)c2cc3ccccc3oc2=O)cc1C (configuration not stated)	12%[1.91 µM]	·	1	13%	-7
Cc1ccc(NC(=S)N/N=C/c2c(Cl)cccc2Cl)c(C)c1	0.79µM*	?	-20	0.89µM*	-21
CN(C)CCCNC(=O)c1ccc(/C=N/O)nc1	-26%	3%	?	17%	?
c1ccc(CSc2ccc(-c3ccco3)nn2)cc1	-1%	?	-15	4%	1
O=C(Nc1nnc(C2=COCCO2)o1)c1ccc(S(=O)(=O)N2CCOCC2)cc1	11µM*	0%	-17	-2%	?
CCc1cccc(C)c1NC(=S)NCc1ccc2[nH]c(C)cc2c1	4µM*	1%	-22	10µM*	-9
COC(=O)[C@@]1(Cc2ccccc2)[C@H]2C(=O)N(Cc3ccccc3)C(=O)[C@H]2[C@H]2CN=C(SC)N21	·	-1%	-10	·	1
CCc1ccc(NC(=O)c2cnn3ccccc23)cc1	13µM*	19%	3	?	-1
O=C(NCc1ccccc1)C1CCCN1S(=O)(=O)c1ccc(F)cc1 (configuration not stated)	-8%	4%	0	-17%	-81*
CCCCNCC(=O)Nc1sc(C)c(C)c1C(=O)OCC	13µM*	-5%	1	?	13
COC(=O)c1cc(-c2ccc(Br)cc2)on1	-1%	0%	10	-3%	15
CCOc1ccc(N2CC(C(=O)Nc3nnc(CC)s3)CC2=O)cc1 (configuration not stated)	34%	1%	-3	1%	8
COc1cccc(-c2nnc(NC(=O)C3CCCCC3)o2)c1	3.5µM*	-1%	-6	11µM*	5
O=C(NCc1ccccn1)Nc1cc(Cl)ccc1Cl	-31%	23%	-4	-13%	0
Cc1ccc(C(=O)Sc2cccccc2=O)cc1	1.8µM*	?	-77*	2.2µM*	-89*
